Screening data from PubChem BioAssay.
Most compounds without a hit are left out; they make up all but 7% or so of the library.
BAZ2B inh: inhibitors of human BAZ2B bromodomain. Q9UIF8. AlphaScreen BAZ2B-H3K14Ac peptide displacement. Potency, µM (titrated, usually from 114 µM), for the others: top-dose activity change, negative = inhibition, usual class: inhibitors. 360,000 tested, 4.4% active. AID 504333; further: potency means the concentration at half of the fitted maximal effect; on the % scale 0 is the no-effect control and ±100 the full control effect; nearly all actives have a fitted effect of over 60% in size
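Protein-peptide AlphaScreen: BAZ2B 50 nM, b-H3K14Ac 50 nM, 1x PBS pH 7.4 + 0.01% Tween-20. Preincubation 30 min RT; cpd 30 min RT (top 110 uM); beads 20 min RT, light-protected.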
PLK1 PBD block: blocks phosphopeptide binding to human PLK1 polo-box domain | Plk1 PBD binding of FITC phosphopeptide, fluorescence polarization | Potency, µM, for the others: max response, negative = inhibition, hits mostly inhibitors | P53350 | AID 720504 | 360,000 tested, 2.8% active; further: potency means the concentration at half of the fitted maximal effect; series mostly up to about 57 µM; on the % scale 0 is the no-effect control and ±100 the full control effect; nearly all actives have a fitted effect of over 65% in size
GCN5L2 inh: inhibitors of human GCN5L2 histone acetyltransferase; GCN5L2 HAT assay, ThioGlo1 CoA-SH fluorescence; Potency, µM (top dose mostly 58.9 µM), inactives show top-dose activity change, negative = inhibition, hits mostly inhibitors; 390,000 tested, 0.21% active; AID 504327; further: potency means the concentration at half of the fitted maximal effect; on the % scale 0 is the no-effect control and ±100 the full control effect
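Compounds, pin-transferred from DMSO stocks, meet 20nM GCN5L2 for 15 min before the reaction begins with H3(1-25) peptide (75uM) and acetyl-CoA (70uM). Thiol-reactive ThioGlo1 reports CoA release over 20 min at room temperature.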
JMJD2A Tudor: inhibitors of human JMJD2A Tudor domain. Potency, µM (series often up to 114 µM), inactives show at the top dose activity change, negative = inhibition, hits mostly inhibitors. 390,000 tested, 4.4% active. AlphaScreen JMJD2A-Tudor / H3K4me3 peptide binding; further: potency means the concentration at half of the fitted maximal effect; on the % scale 0 is the no-effect control and ±100 the full control effect; nearly all actives have a fitted effect of over 50% in size
PI5P4Ka inh: inhibitors of human PI5P4K alpha; P48426; PI5P4Kalpha enzyme, ADP-Glo luminescence, 60 min; active compounds read low; max response, %; 330,000 tested, 1.2% active; active means max response of -50% or lower; inconclusive means between -30% and -50%; inactive means -30% or higher; further: value at the top dose of about 77 µM; on the % scale 0 is the no-effect control and ±100 the full control effect
Target sequence (P48426 whole entry, looked up): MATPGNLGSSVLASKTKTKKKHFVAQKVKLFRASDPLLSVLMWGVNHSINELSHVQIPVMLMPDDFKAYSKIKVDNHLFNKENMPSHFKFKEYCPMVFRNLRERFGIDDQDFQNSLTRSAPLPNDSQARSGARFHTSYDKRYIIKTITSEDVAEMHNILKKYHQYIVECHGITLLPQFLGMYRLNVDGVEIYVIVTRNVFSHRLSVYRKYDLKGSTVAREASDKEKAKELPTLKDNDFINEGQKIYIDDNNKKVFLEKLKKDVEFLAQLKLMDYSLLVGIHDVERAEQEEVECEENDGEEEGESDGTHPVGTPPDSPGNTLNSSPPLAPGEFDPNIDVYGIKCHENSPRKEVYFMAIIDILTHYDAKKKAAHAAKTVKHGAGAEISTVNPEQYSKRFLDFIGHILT
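Single end-point luminescence (ADP-Glo) quantified ADP from PI5P4Kalpha turnover; ATP 5 microM final, 1 h at RT, 0.1% CHAPS and 0.28 mM EGTA in HEPES pH 7.4.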
HP1b binding inh: HP1-beta chromodomain-methylated histone interaction inhibition | AlphaScreen HP1-beta / biotin-H3K9me3 peptide binding | Potency, µM (titrated, usually from 114 µM), inactives show top-dose activity change, negative = inhibition, usual class: inhibitors | P83916 | 390,000 tested, 0.56% active; further: potency means the concentration at half of the fitted maximal effect; nearly all actives have a fitted effect of over 70% in size
Target sequence (P83916 whole entry, looked up): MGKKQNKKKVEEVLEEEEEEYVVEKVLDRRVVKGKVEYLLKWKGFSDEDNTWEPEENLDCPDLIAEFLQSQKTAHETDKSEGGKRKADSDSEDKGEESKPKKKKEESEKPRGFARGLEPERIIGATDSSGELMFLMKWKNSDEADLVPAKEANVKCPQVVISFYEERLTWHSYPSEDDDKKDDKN
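Compound inhibition of the preformed complex between 50 nM HP1-beta and 50 nM biotinylated H3K9me3 peptide was read by AlphaScreen. Buffer was PBS pH 7.4 with 0.01% Tween-20. Incubations ran 30 min at room temperature, with 10 ug/mL donor/acceptor beads.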
Starred values were filed as active, the others as inactive; ? = inconclusive; / = no result given; [ ] = another dose, or the depositor's remark. Unless noted, the call rests on the fitted dose curve; in most records, active means well fitted curve in the direction sought with a large enough effect; inconclusive means small, poorly fitted or top-dose-only effect, or another doubt; inactive means no such curve, though single readings can be large; an effect the other way counts as inactive or inconclusive.

SMILES	BAZ2B inh	PLK1 PBD block	GCN5L2 inh	JMJD2A Tudor	PI5P4Ka inh	HP1b binding inh
CCOc1ccc(CNCc2c(C(=O)O)c(C)n(Cc3ccc(F)cc3Cl)c2C)cc1	?	/	-4%	-34%	/	-21%
COc1ccc(C(O)c2nc(-c3ccccc3C)cs2)cc1 (centres undefined)	/	-2%	/	/	4	/
COc1cc(/C=C2/SC(=S)N(Cc3ccccc3)C2=O)ccc1OS(C)(=O)=O	?	-17%	-5%	?	1	-26%
Cc1ccc(/C=C2/C(=O)c3ccc(C(=O)O)cc3C2=O)o1	11µM*	24µM*	-3%	28µM*	-62*	71µM*
CCCc1ccc(C2Sc3ccccc3NC3=C2C(=O)c2ccccc23)cc1 (centres undefined)	10µM*	/	-14%	16µM*	/	?
COc1cc2c3c(c1)c(N=NC(N)=S)c(O)n3C(C)(C)C=C2C	-19%	-5%	-3%	-21%	-1	6%
Cc1nn(CCCC(=O)Nc2ccccc2C(F)(F)F)c(=O)c2nn(-c3ccccc3)c(C)c12	-12%	/	-6%	-1%	/	29%
CC1CCN(Cc2nnc(-c3cccc(Br)c3)o2)CC1	3%	-1%	-18%	-8%	0	36%
C=CCn1c(-c2c(C)nc3cc(C)ccn23)n[nH]c1=S	-4%	-8%	0%	10µM*	-8	26%
C(=N\Nc1nc2ccccc2[nH]1)/c1ccccn1	25µM*	-2%	-5%	?	-7	27%
CN1CCc2cccc3c2C1Cc1ccc(O)c(O)c1-3 (centres undefined)	?	3%	-10%	40µM*	-29	?
Clc1ccc(OCc2nc(-c3ccccn3)n[nH]2)cc1	22µM*	-2%	-9%	20µM*	/	53%
COc1cc2c(C#Cc3cccnc3)c(-c3ccsc3)oc(=O)c2cc1OC	/	-5%	-4%	?	1	24%
COC(=O)NNC(=O)c1ccc(Cl)cc1Cl	13%	1%	1%	-7%	3	19%
O=C(Nc1ccc(F)cc1F)c1ccc2c(O)c(S(=O)(=O)c3ccc(Cl)cc3)c(=O)[nH]c2c1	?	/	-4%	-33%	/	28%
CCOc1ccccc1NC(=O)C(=O)/C=C(\O)c1cc(OC)ccc1OC	9%	21µM*	4%[0.501 µM]	20µM*	-9	-15%
COc1ccc(OC)c(/C(O)=C/C(=O)C(=O)Nc2cc(C)cc(C)c2)c1	7%	-7%	-11%	-24%	2	36%
CCn1c(-c2ccc(C)cc2)n[nH]c1=S	-24%	-15%	-3%	7.9µM*	-2	16%
O=C(O)CCCn1cc(NC(=O)COc2ccc(F)cc2F)cn1	-19%	2%	-2%	-9%	8	43%
COc1ccc(C(=O)Cn2c(NCCCO)nc3ccccc32)cc1	/	-2%	/	/	2	/
COc1ccc(C(=O)N/N=C/c2ccc(OC)c(COc3ccccc3)c2)cc1	-27%	2%	-1%	-18%	-2	24%
CS(=O)(=O)C1=NSC2=NC(=O)/C(=C\c3ccc(OC(=O)c4ccco4)cc3)C(=N)N21	-22%	/	-2%	/	/	/
O=C1NC(=O)/C(=C/c2cccc([N+](=O)[O-])c2)N1	-2%	-1%	2%	-14%	-30	41%
COc1ccc(-c2cn3nc(N4CCCC(C(=O)Nc5cccc(OC)c5)C4)sc3n2)cc1 (centres undefined)	-7%	/	0%	-24%	/	12%
Cc1ccc(S(=O)(=O)c2nc(C)oc2N2CCOCC2)cc1	-19%	21µM*	-2%	?	-12	?
SMILES	BAZ2B inh	PLK1 PBD block	GCN5L2 inh	JMJD2A Tudor	PI5P4Ka inh	HP1b binding inh
CCN1CCN(CC(=O)Nc2ccc(N(C)C)cc2)CC1	?	-2%	2%	7.1µM*	-4	-4%
Cc1csc(-c2cc(C(=O)NCc3ccc(F)cc3)n[nH]2)c1	/	-5%	/	/	0	/
COc1ccc(Nc2ncc(C(=O)Nc3cccc(Cl)c3)c3ccccc23)cc1	79µM*	/	-6%	79µM*	/	6%
OC(C#CCN1CCCC1)(c1ccccc1)c1cccnc1 (centres undefined)	79µM*	-6%	-5%	28µM*	1	4%
CC(C)CN(CC(C)C)C(=O)c1cccc(S(=O)(=O)N2CCc3ccccc32)c1	-15%	24µM*	-15%	45µM*	-7	-17%
CCOC(=O)c1[nH]c2ccccc2c1NC(C)=O	-2%	-7%	-3%	-17%	-1	31%
O=C(Nc1ccccc1-c1nc2ccccc2s1)c1ccc(F)cc1	50µM*	/	-5%	8%	/	39%
CCCSc1cc(N2CCN(C)CC2)nc(-c2ccc(OC)cc2)n1	50µM*	-3%	3%	?	8	-25%
CC1CCN(CCCCOc2ccc(C(=O)c3ccccc3)cc2)CC1	-14%	27µM*	-26%	-21%[11.4 µM]	-1	-1%
CCc1ccc(/C=N/Nc2ncnc3nc[nH]c23)cc1	-12%	-6%	1%	-6%	-56*	48%
CC(C)C[C@@H](CN)NC(=O)c1nc[nH]c1C(=O)N[C@@H](Cc1c[nH]c2ccccc12)C(=O)CNC[C@H](C)NC(=O)c1nc[nH]c1C(=O)N[C@@H](CC(=O)O)C(=O)O	/	-28%	/	56µM*	-4	21%
COc1ccc([N+](=O)[O-])cc1NC(=O)CCS(=O)(=O)c1ccc(Br)cc1	50µM*	-22%	0%	40µM*	0	?
COc1cccc(N2CCN(C3C4CC5CC(C4)CC3C5)CC2)c1 (centres undefined)	?	-4%	0%	-12%	11	17%
Cc1ccc2nc(CCl)[n+]([O-])c(-c3ccccc3)c2c1	-32%	3.4µM*	-1%	18µM*	?	9%
COCCNC(=O)c1ccc2c(=O)n(Cc3ccco3)c(SCC(=O)Nc3ccc(OC)cc3OC)nc2c1	4%	?	-13%	56µM*	0	13%
CCC1(C)NC(c2ccc3c(c2)OCO3)=CC(c2ccccc2O)N1 (centres undefined)	/	/	/	-4%[57.1 µM]	/	4%[57 µM]
CCOc1ccccc1NC(=O)CN1CCCCCC1	50µM*	-4%	1%	3.2µM*	-7	-13%
COc1ccccc1-c1noc(-c2ccc(NC3CCCC3)c([N+](=O)[O-])c2)n1	0%	/	-7%	-6%	/	44%
C=CCn1c(OCc2ccccc2)n[nH]c1=S	-17%	-28%	-3%	3.2µM*	-1	?
COC(=O)[C@@]12C[C@@H](CC(=O)NCc3ccc(C)o3)C(=O)N(CCc3ccc(OC)c(OC)c3)C1=CCC(C)(C)C2	/	-15%	/	/	3	/
Cc1cccc(NC(=O)c2oc3ccc(S(=O)(=O)N(C)C4CCCCC4)cc3c2C)c1C	-4%	/	-8%	-23%	/	26%
COc1ccc(C(=O)OCC(=O)c2cc(OC)ccc2OC)c(OC)c1	11%	-1%	-9%	-1%	0	43%
